# Experimental data taken from PubChem BioAssay (NCI).
# About 83,000 compounds went through this panel and 20% of them were active in at least one assay; those are over-represented in the sample as a whole.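 The endpoint reported here, percent growth, reads 100 for growth as untreated, 0 for no net growth and -100 for all cells dead.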 Calls of active or inactive are those of the source. The calls were made as follows: active = growth percent below 10; inactive = the rest.
# Test system: HL-60(TB) leukemia
# Test: NCI-60 one-dose screen, 48 h (100 = growth as untreated, 0 = no growth, -100 = all killed)
# Settings: 10 µM unless noted
row,Compound,growth
1,CC(=C(c1ccc(OCCCN(C)C)cc1)c1ccc(OCCCN(C)C)cc1)c1ccc(Cl)cc1,75.5% (inactive)
2,CCCc1cc2cc(-n3nc(CC)c4c3CC(C)(C)CC4=O)cc(NC3CCC(O)CC3)c2c(=O)[nH]1 (stereo not given),-2.33% (active)
3,COc1ccc(C(=O)n2cc(C=O)c3ccccc32)cc1,93.7% (inactive)
4,CC[C@]12C=CCN3CC[C@]4(C(=C(C(=O)OC)C1)Nc1cc5c(cc14)[C@@H]1[C@H](O5)[C@@H](O)[C@@]4(CC)CC(C(=O)OC)=C5Nc6cc(O)ccc6[C@@]56CCN1C46)C32 (stereo not given in full),-9.82% (active)
5,O=C(CCCCCCNC(=O)C(O)(O)C(F)(F)F)Nc1ncc(-c2ccccc2)s1,11.2% (inactive)
6,COc1ccc(/C=N/NC(=O)CSc2nc(-c3cnccn3)cc(-c3cccs3)c2C#N)cc1,93.8% (inactive)
7,Cc1cc(C(=O)Nc2sc3c(c2C(N)=O)CCC(=O)C3)ccc1OCCN1CCCCC1,63.3% (inactive)
8,C#Cc1nc(/C=C/CCCCCCC(=O)NO)cs1,-64.8% (active)
9,CCCCN1C(=O)/C(=c2\sc3n(c2=O)C2C(NN=3)N(CC)C(=O)N2CC)c2cc(Cl)ccc21 (stereo not given),51.7% (inactive)
10,Nc1nc(N)c2c(n1)NC(c1ccc(Cl)cc1)CC(c1ccc(Nc3nc(NCCO)nc(Nc4ccc(Cl)cc4)n3)cc1)=N2 (stereo not given),9.81% (active)
11,Cn1cc(-c2nnc(N)nc2-c2cn(C)c3ccc(F)cc23)c2cc(F)ccc21,79.3% (inactive)
12,CC(=O)C1=C(C)NC(NNC(N)=S)=NC1c1ccccc1 (stereo not given),148% (inactive)
13,COc1ccc(/C=N/NC2=NC3C(S2)N(C)C(=O)N3C)cc1 (stereo not given),-28.8% (active)
14,COc1cc2nc(-c3ccc(C)cc3)cc(OCCCNCC3CCCO3)c2cc1OC (stereo not given),48.6% (inactive)
15,O=S(=O)(Nc1ccc2c(c1)OCO2)c1ccc(-c2cnc(C3CC3)o2)cc1,3.52% (active)
16,CC(=O)C1=C(C)NC(NNc2ccccc2)=NC1c1ccc([N+](=O)[O-])cc1 (stereo not given),88.3% (inactive)
17,CC(C)(C)OC(=O)N1C(=O)c2c(c3c4ccccc4[nH]c3c3ccc4ccccc4c23)C1=O,39.6% (inactive)
18,Cc1nn(-c2ccc(Cl)cc2)c(C)c1N=Nc1ccc2oc(=O)ccc2c1,93.5% (inactive)
19,COc1ccc(-c2nc3cc(Cl)c(Cl)cc3n2CC(=O)N=Nc2c(O)[nH]c3ccc(Cl)cc23)cc1,59.7% (inactive)
20,C/C(=C(/C)C1CC1CCN(C(=O)c1ccccn1)S(=O)(=O)c1ccc(C)cc1)C1CCCCC1 (stereo not given),97.4% (inactive)

row,Compound,growth
1,CC(=O)N(C)C1CCc2c(sc(NC(=O)c3ccc(C(C)(C)C)cc3)c2C(N)=O)C1 (stereo not given),40.4% (inactive)
2,Oc1[nH]c2ccc(Cl)cc2c1N=Nc1nc(N=Nc2c(O)[nH]c3ccc(Cl)cc23)nc(N2CCOCC2)n1,72.2% (inactive)
3,CC(=O)N1N=C(c2cc3ccccc3oc2=O)CC1c1cn(-c2ccccc2)nc1-c1ccc(C)cc1 (stereo not given),107% (inactive)
4,O=C(CCn1cc[n+](CC(=O)c2ccc(-c3ccccc3)cc2)c1)Nc1cccc2cccnc12,13.9% (inactive)
5,CC(=O)c1cc(C(=O)N2c3ccccc3Sc3ccccc32)n2ccc3ccccc3c12,9.89% (active)
6,COc1cc(-c2nc(-c3ccccc3)[nH]c2-c2ccnc(NCCCNS(=O)(=O)c3cccc(F)c3)n2)ccc1Cl,55.1% (inactive)
7,CN(C)CCCNc1c2ccc(Cl)cc2nc2c1oc1ccccc12,-1.28% (active)
8,Oc1ccccc1-c1nnc(SCc2ccc(O)c3ncccc23)n1-c1ccccc1,4.52% (active)
9,NC1[C@H]2CN(c3cnc(C(=O)Nc4cc(F)cc5cccnc45)cn3)C[C@@H]12 (stereo not given in full),11.5% (inactive)
10,O=C(Nc1cc(Cl)cc(Cl)c1)Nc1nc2ccc([N+](=O)[O-])cc2s1,-50.1% (active)
11,CS(=O)(=O)c1ccc(-c2nn(-c3ccccc3)cc2/C=C/C(=O)c2ccc(Br)cc2)cc1,51.9% (inactive)
12,C[C@@H]1C[C@H]2C(=O)O[C@@H](C)C(NC(=O)[C@H](Cc3cc(F)cc(F)c3)NC(=O)Nc3ccc(Cl)cc3F)C(=O)N3CCC[C@H]3C(=O)N3CCCC[C@H]3C(=O)N[C@@H](CO)C(=O)N2C1 (stereo not given in full),13.5% (inactive)
13,CCO/C=N/C1=C(C#N)C(c2ccc(OC)cc2)c2sc3c(CC)cccc3c2O1 (stereo not given),9.99% (active)
14,CCOC(=O)c1ccc(N/C=C/C(=O)c2ccccc2)cc1,84.3% (inactive)
15,CN1CCN(Cc2ccc(NC(=O)c3cncc(C#Cc4cnc5ccc(NCCCO)nn45)c3)cc2C(F)(F)F)CC1,-8.59% (active)
16,Cc1csc(/N=C(N)/N=C(\N)c2cccnc2)n1,65.9% (inactive)
17,Cn1ccnc1C(=O)/C=C/c1ccc(CNC(=O)c2c(F)c(F)c(F)c(F)c2F)cc1,20% (inactive)
18,CCOC(=O)c1sc(N)c(C(=O)OCC)c1C,38.5% (inactive)
19,COc1cc(OC)c(S(=O)(=O)NNC(=O)c2ccncc2)cc1C(=O)/C=C/c1ccc(C)cc1,51.2% (inactive)
20,CC1=CC(=O)C2=C(C)CC(OC(=O)CCc3ccccc3)[C@@H]3[C@H](OC(=O)[C@@H]3C)[C@@H]12 (stereo not given in full),87.9% (inactive)
